Records with an inconclusive call do not appear. Active and inactive are the calls of the source. Calls come from the whole dose curve; as a rule, active = well fitted inhibition curve with a large enough effect; inconclusive = small, poorly fitted or top-dose-only effect, or effect the other way; inactive = flat fitted curve, though single readings scatter.
target: ATP-dependent 6-phosphofructokinase (Trypanosoma brucei brucei) (UniProt O15648); assay: qHTS Assay to Find Inhibitors of T. brucei phosphofructokinase: hit validation (AID 492961);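 note: luminescence reports ADP formed as PFK phosphorylates fructose-6-phosphate with ATP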; details: T. brucei PFK, ADP-Glo luminescence; series mostly up to 51.4 µM
Procedure, shortened: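 Compounds titrated; %activity normalized to 0x and 1x enzyme controls, curve-fitted. Readout: ADP-Glo luminescence after 45 min room-temperature reaction of 1.25 nM PFK, 0.1 mM ATP, 0.5 mM F6P, pH 8.0.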

Chain of ATP-dependent 6-phosphofructokinase (Trypanosoma brucei brucei) (O15648 whole entry, looked up): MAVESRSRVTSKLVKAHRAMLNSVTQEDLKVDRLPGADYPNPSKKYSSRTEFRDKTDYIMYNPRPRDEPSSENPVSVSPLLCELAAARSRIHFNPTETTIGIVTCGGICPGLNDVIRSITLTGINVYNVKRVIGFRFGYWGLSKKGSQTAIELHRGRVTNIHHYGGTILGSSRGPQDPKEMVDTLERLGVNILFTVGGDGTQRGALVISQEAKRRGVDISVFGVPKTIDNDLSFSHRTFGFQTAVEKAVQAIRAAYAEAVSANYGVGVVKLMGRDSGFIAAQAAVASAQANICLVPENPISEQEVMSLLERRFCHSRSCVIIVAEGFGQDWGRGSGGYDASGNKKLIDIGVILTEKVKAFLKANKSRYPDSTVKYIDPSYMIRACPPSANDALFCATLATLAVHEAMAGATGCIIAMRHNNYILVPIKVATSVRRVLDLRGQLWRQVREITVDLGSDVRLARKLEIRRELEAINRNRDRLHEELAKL

SMILES | outcome
CN(C)/N=N/c1nc[nH]c1C(N)=O | inactive
CCN1CCC[C@H]1CNC(=O)c1c(OC)ccc(Br)c1OC | inactive
Cc1cccn2c(=O)c(-c3nnn[nH]3)cnc12 | inactive
CC1=C(C(=O)OC(C)C)C(c2cccc([N+](=O)[O-])c2)C(C(=O)OC2CN(C(c3ccccc3)c3ccccc3)C2)=C(N)N1 (stereo not given) | inactive
CC(=O)Nc1c(I)cc(I)c(C(=O)O)c1I | inactive
CN(C)C(=S)SC(=S)N(C)C | inactive
Cc1c(C)n(CCN(C)C)c2ccc(C(=O)OCCN(C)C)cc12 | inactive
Cc1cccc(C)c1NC(=O)CN1CCN(CCCC(c2ccc(F)cc2)c2ccc(F)cc2)CC1 | inactive
Cc1cc(O)c(C(C)C)cc1Cl | inactive
CC(C)COC(=O)c1ccc(N)cc1 | inactive
C#C[C@]1(O)CC[C@H]2[C@@H]3CCc4cc(OC5CCCC5)ccc4[C@H]3CC[C@@]21C | inactive
CC(Cc1cccc(C(F)(F)F)c1)NCCOC(=O)c1ccccc1 (stereo not given) | inactive
Nc1ccc(C(=O)Nc2ccccc2N)cc1 | inactive
COc1ccc(C2C(=O)c3ccccc3C2=O)cc1 | inactive
O=c1ccc2ccccc2o1 | inactive
NCCc1ccn[nH]1 | inactive
CCCCN1CCCC1C(=O)Nc1c(C)cc(C)cc1C (stereo not given) | inactive
COCc1c(C(C)C)nc(C(C)C)c(/C=C/[C@@H](O)C[C@@H](O)CC(=O)O)c1-c1ccc(F)cc1 | inactive
Cc1c(C(N)=O)cc([N+](=O)[O-])cc1[N+](=O)[O-] | inactive
CCOc1ccc(Cc2nccc3cc(OCC)c(OCC)cc23)cc1OCC | inactive

— PubChem BioAssay (NCATS)
